Our source for the composite z-score and z-score values is PubChem BioAssay.

The nature of test [1]: binders of probe aFSTL3 on microarray, primary screen, stem cell growth factor project, biochemical, small-molecule microarray, fluorescence 635/667 (AID 1064).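 Also: measures binding of the biotinylated anti-FSTL3 antibody to printed compounds.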 The following applies: higher = more signal.
Test [2] can be described thus: binders from COS7 lysate, DM2A8 probe, primary screen, torsin A project, cell lysate, small-molecule microarray, fluorescence 635/667 (AID 1065). Particulars: higher = more signal, COS7 lysate expressing mutant human TOR1A.
Test [3] is described as follows: binders of probe aFGF2 on microarray, primary screen, stem cell growth factor project, biochemical, small-molecule microarray, fluorescence 635/667 (AID 1067).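 Also: measures binding of biotinylated aFGF2 protein to printed compounds on slides; z-score merges feature fluorescence and signal-to-noise across triplicate slides.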 The following applies: higher = more signal.
Test [4] can be described thus: binders of probe aFGF10 on microarray, primary screen, stem cell growth factor project, biochemical, small-molecule microarray, fluorescence 635/667 (AID 1071).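 Also: score merges 667 nm spot intensity and signal to noise from triplicate slides.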 Particulars: higher = more signal.
The target of test [5] is Neurogenic locus notch homolog protein 2 (Homo sapiens) (UniProt Q04721). As to the kind of experiment: Notch2 binders on small-molecule microarrays, primary screen, biochemical, small-molecule microarray, 635 nm fluorescence, stem cell growth factors (AID 1073). The following applies: Notch2 binding, higher = more signal.
Neurogenic locus notch homolog protein 2 (Homo sapiens), sequence (Q04721 whole entry, looked up, canonical isoform): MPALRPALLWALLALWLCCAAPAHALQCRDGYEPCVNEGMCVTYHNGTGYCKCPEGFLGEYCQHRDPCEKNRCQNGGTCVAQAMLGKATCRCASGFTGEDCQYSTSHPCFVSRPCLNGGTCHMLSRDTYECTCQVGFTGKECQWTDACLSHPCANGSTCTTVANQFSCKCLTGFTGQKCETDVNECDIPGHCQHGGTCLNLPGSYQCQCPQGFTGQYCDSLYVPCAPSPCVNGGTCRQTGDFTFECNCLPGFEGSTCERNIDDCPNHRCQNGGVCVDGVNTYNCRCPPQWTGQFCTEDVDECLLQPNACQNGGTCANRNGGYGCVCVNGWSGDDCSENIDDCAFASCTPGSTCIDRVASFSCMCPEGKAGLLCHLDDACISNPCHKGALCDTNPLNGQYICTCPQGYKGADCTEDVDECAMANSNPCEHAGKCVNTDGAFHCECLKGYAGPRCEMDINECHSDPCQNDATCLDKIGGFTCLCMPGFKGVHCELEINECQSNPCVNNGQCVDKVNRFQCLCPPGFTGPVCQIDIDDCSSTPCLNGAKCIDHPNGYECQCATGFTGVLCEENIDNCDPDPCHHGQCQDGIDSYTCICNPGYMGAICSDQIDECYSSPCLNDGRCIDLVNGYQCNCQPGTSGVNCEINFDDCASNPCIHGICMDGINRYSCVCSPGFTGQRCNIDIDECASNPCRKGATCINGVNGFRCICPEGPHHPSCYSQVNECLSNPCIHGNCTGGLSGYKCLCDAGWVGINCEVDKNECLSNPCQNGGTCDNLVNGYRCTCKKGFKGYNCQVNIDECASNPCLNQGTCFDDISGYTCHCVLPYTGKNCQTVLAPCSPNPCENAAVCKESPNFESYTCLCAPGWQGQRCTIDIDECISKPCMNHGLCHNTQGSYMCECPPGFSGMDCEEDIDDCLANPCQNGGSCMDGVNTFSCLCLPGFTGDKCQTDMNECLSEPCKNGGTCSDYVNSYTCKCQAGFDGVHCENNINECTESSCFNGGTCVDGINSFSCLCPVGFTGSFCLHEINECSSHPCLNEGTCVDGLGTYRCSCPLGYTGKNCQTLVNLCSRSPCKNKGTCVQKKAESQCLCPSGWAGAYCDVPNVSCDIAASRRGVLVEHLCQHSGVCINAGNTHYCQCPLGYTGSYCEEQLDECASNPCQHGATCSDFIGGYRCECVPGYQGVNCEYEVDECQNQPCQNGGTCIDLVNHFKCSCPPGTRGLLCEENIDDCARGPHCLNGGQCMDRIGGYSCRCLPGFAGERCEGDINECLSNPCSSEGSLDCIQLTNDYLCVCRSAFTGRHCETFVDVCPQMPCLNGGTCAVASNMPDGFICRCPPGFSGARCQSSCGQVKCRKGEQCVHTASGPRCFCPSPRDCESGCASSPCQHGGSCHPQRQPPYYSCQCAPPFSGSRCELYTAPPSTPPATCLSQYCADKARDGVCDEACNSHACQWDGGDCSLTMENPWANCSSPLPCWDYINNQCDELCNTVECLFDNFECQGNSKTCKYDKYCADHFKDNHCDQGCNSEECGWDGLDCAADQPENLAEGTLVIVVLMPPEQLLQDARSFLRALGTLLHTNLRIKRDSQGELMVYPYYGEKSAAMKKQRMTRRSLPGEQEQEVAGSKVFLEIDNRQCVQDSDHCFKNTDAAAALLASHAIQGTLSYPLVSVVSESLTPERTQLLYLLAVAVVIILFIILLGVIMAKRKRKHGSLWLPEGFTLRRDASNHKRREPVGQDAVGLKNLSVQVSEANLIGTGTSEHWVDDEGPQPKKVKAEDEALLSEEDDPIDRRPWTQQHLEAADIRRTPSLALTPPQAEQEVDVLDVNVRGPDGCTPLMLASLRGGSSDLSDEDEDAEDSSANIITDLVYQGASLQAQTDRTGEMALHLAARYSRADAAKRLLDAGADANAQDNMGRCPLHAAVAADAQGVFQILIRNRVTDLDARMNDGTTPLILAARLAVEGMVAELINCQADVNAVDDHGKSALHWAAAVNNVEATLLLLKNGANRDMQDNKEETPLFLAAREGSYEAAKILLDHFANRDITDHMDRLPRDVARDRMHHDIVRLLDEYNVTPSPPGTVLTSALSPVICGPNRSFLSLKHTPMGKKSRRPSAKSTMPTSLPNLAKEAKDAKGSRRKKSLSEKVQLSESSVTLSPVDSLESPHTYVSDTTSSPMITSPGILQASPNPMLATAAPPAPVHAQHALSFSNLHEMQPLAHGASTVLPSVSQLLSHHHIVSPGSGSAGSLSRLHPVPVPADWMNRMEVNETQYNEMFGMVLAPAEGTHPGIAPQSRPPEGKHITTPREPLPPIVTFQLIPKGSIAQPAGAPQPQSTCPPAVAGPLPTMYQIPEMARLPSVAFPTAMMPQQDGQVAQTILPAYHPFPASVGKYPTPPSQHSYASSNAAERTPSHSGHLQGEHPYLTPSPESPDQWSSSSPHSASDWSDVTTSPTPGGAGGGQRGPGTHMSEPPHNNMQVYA
Test [6] deals with Pro-neuregulin-1, membrane-bound isoform (Homo sapiens) (UniProt Q02297). Kind of test: NRG1 binders on small-molecule microarrays, primary screen, psychiatric disease protein project, biochemical, small-molecule microarray, fluorescence 635/667 (AID 1075).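 Also: score combines 667 nm spot fluorescence with signal to noise.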 Particulars: NRG1 binding, 635 nm fluorescence, higher = more signal.
Test [7] concerns Neuregulin-1 EGF-like domain. Kind of test: binders of neuregulin-1 EGF-like domain, primary screen, biochemical, small-molecule microarray, 635 nm fluorescence (AID 1081).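 Also: binding of the protein to compounds printed on small-molecule microarray slides.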 Particulars: small-molecule microarray binding, higher = more signal.
The nature of test [8]: FRG1 promoter luciferase signal modulators, primary screen, FRG1 inhibition for FSHD, cell-based, C2C12 myotubes, firefly/Renilla luciferase, luminescence (AID 1084). Particulars: higher = more signal, called active from +8 up or from −8 down.
The nature of test [9]: binders of probe aFST on microarray, primary screen, stem cell growth factor project, biochemical, small-molecule microarray, fluorescence 635/667 (AID 1086).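 Also: score merges 667 nm fluorescence with signal-to-noise of each printed compound spot.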 The following applies: higher = more signal.
Test [10] in a line: binders of probe aHhip on microarray, primary screen, stem cell growth factor project, biochemical, small-molecule microarray, fluorescence 635/667 (AID 1087).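 Also: score merges spot fluorescence at 667nm with spot signal to noise ratio.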 The following applies: higher = more signal.
Test [11] has as its system PRMT1 (protein arginine N-methyltransferase 1). As to the kind of experiment: PRMT1 binders on small-molecule microarrays, primary screen, biochemical, small-molecule microarray, 635 nm fluorescence (AID 1088).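 Also: binding of Prmt1 protein to compounds spotted on small-molecule microarray slides.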 The following applies: small-molecule microarray binding, higher = more signal.
A short description of test [12]: yeast growth modulation, basal conditions, primary screen, YJM789 clinical isolate, OD600, 24 h (AID 1089).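 Also: growth of clinical yeast isolate S. cerevisiae YJM 789 seeded 1000 cells per well; test concentration not given here.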 Particulars: S. cerevisiae YJM789 growth, higher = more signal, called active from +8 up or from −8 down.
A short description of test [13]: fission yeast growth modulation, primary screen, strain 972, OD600, 24 h, no modulator (AID 1090).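 Also: basal condition with compound alone and no growth modifier present; test concentration not given here.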 The following applies: S. pombe 972 growth, higher = more signal, called active from +8 up or from −8 down.
Test [14] in a line: S. cerevisiae growth modulation with rapamycin, primary screen, strain BY4716, OD600, 96 h (AID 1091). Also: test concentration not given here. The following applies: higher = more signal, called active from +8 up or from −8 down.
Test [15] has as its target Torsin-1A-interacting protein 2 (Homo sapiens) (UniProt Q8NFQ8). As to the kind of experiment: LULL1 binders on small-molecule microarray, primary screen, cell lysate, human LULL1 lysate, 635/667 nm fluorescence (AID 1092).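 Also: probe is lysate of COS7 cells overexpressing human LULL1; score merges per-feature 667 nm fluorescence with signal-to-noise.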 The following applies: hLULL1 lysate binding, 635 nm fluorescence, higher = more signal.
Test [16] can be described thus: E. coli growth modulation, two-sided OD650, primary screen, E. coli filamentation project, strain DRC41, 24 h (AID 1093).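 Also: MC1000 strain lacking acrAB efflux and sulA so SOS filamentation is blocked; test concentration not given here.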 Particulars: OD650, 24 h, higher = more signal, called active from +8 up or from −8 down.
Test [17] in a line: small-molecule microarray binders of probe aLefty2, primary screen, biochemical, biotinylated probe, 635/667 nm fluorescence (AID 1094).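 Also: score merges spot fluorescence near 667 nm with spot signal-to-noise ratio.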 Particulars: higher = more signal.
Test [18] has as its system Noggin (protein binding on small-molecule microarray). As to the kind of experiment: Noggin binders on small-molecule microarray, primary screen, biochemical, 635/667 nm fluorescence (AID 1095).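 Also: score merges 667 nm feature fluorescence with signal to noise over triplicate slides.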 The following applies: 635 nm fluorescence, higher = more signal.
The target in test [19] is Neurogenic locus notch homolog protein 3 (Homo sapiens) (UniProt Q9UM47). Kind of test: NOTCH3 binders on small-molecule microarray, primary screen, biochemical, 635/667 nm fluorescence (AID 1096). Particulars: NOTCH3 binding, 635 nm fluorescence, higher = more signal.
Neurogenic locus notch homolog protein 3 (Homo sapiens), sequence (Q9UM47 whole entry, looked up): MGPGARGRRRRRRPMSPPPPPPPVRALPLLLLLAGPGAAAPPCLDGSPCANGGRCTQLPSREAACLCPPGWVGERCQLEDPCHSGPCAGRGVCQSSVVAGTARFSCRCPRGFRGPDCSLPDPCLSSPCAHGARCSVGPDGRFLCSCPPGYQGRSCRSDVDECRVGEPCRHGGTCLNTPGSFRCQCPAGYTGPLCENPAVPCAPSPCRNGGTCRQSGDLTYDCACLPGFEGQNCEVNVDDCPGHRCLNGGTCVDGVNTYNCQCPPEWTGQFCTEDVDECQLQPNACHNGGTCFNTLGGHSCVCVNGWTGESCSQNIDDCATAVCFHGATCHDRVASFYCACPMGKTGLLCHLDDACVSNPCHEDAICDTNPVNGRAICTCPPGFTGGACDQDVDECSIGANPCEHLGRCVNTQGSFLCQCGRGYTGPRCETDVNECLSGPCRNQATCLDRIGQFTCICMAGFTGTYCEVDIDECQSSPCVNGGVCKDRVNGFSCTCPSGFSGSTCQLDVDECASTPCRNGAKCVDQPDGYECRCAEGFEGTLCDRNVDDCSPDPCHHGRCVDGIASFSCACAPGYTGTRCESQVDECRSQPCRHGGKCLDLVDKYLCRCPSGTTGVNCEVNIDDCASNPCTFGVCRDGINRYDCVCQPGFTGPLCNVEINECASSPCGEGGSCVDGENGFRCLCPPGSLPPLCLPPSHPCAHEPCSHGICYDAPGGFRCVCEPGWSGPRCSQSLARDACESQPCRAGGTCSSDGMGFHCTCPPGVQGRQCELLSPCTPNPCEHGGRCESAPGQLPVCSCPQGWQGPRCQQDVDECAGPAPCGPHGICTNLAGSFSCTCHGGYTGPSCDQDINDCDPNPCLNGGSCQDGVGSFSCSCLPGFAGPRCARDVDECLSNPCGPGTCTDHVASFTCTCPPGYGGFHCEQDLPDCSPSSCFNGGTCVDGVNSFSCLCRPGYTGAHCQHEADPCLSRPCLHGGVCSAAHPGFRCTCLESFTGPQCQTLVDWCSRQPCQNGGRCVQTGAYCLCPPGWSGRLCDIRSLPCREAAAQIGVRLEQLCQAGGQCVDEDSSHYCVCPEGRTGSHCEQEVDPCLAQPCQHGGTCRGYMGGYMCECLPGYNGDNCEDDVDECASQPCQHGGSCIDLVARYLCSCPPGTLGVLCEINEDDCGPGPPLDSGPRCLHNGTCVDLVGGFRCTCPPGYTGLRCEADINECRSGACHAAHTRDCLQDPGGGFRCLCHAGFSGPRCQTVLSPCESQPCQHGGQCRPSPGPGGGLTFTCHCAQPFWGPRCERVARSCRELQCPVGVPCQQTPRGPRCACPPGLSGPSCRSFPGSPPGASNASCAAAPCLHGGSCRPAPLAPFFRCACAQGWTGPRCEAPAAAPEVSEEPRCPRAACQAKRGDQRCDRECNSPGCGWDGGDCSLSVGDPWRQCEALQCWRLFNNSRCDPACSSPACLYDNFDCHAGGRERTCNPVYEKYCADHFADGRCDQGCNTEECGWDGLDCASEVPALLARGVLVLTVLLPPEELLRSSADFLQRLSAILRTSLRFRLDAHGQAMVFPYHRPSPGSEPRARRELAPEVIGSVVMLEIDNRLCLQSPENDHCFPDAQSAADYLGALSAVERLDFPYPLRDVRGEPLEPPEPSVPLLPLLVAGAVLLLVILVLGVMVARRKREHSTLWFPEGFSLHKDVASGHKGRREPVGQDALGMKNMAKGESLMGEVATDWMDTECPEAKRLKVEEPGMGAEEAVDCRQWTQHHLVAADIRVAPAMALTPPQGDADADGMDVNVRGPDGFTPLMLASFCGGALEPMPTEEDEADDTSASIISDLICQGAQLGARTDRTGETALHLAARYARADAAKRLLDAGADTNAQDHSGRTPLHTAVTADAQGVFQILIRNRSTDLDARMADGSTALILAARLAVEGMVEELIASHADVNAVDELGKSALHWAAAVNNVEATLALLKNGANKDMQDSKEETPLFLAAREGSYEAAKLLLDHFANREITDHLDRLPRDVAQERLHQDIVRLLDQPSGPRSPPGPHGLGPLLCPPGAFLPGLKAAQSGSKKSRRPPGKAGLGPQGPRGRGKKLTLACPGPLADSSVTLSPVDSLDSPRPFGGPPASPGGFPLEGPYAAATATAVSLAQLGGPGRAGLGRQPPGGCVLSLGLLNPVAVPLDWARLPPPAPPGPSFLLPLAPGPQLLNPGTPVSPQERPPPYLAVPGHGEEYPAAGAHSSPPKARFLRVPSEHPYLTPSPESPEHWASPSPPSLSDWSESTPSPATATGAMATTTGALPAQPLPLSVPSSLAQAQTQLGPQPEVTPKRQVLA
Test [20] is described as follows: small-molecule microarray binders of probe aEGFR, primary screen, biochemical, biotinylated probe, 635/667 nm fluorescence (AID 1097).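 Also: probe is a biotinylated anti-EGFR antibody binding compounds printed on slides; score combines fluorescence near 667 nm and signal to noise of each spot.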 The following applies: higher = more signal.

The source made the active and inactive calls.

Take `CO[C@H]1O[C@H](CO)[C@@H](OC(=O)Nc2ccc(C(F)(F)F)cc2)[C@H](OC(=O)Nc2ccccc2)[C@@H]1OC(=O)Nc1ccccc1`: the composite z-score was -0.181 in test [1]; -0.0087 in test [2]; 0.113 in test [3]; 0.392 in test [4]; 1.29 in [5]; 0.781 in test [6]. The composite z-score in test [7] was 0.879; in test [9], 0.234; in [10], -0.188; in test [11] it was 1.54; in [15], 3.11; in test [17], -0.0657. In addition, the composite z-score is 1.24 in test [18], 0.968 in test [19] and -0.289 in [20]. The z-score in test [8] was 5.33 (inactive); in test [12] it was 0.0975 (inactive); in test [13], 0.252 (inactive); in test [14], 0.168 (inactive); in test [16], -0.142 (inactive).

On to `O=C1O[C@H](c2ccccc2)[C@H](c2ccccc2)N2[C@H]1[C@@H](C(=O)NC[C@H](O)c1ccccc1)[C@]1(C(=O)Nc3ccc(C#CC4(O)CCCCCC4)cc31)[C@H]2c1ccccc1OCCO`, for which the composite z-score is -0.267 in test [1]; 0.444 in [2]; -0.136 in test [3]; 0.566 in [4]; 0.967 in [5]; 0.911 in test [6]. Also, the composite z-score in test [7] is 1.12; in [9] it was 0.0026; in [10], -0.0645; in test [11] it was 1.54; in test [15], 2.84; in [17], -0.119. For the same molecule, the composite z-score in test [18] is 1.08; in test [19], 0.644; in test [20] it was -0.182. The z-score in [8] was -0.369 (inactive); in [12] it was 2.05 (inactive); in test [13], 1.27 (inactive); in [14] it was 5.14 (inactive); in test [16], 0.0483 (inactive).

In the case of `O=C1C2C=CC(C(O)c3ccc(-c4ccccc4)s3)N(Nc3ccccc3F)C2C(=O)N1c1ccccc1` (stereo not given), the composite z-score came to 0.623 in [1]; 0.0116 in test [2]; 0.0352 in test [3]; 0.243 in [4]; 1.58 in test [5]; 1.65 in [6]. The composite z-score in [7] is 1.28; in [9], 0.955; in test [10] it was -0.0296; in test [11], 1.33; in [15], 2.85; in test [17], 0.207. The composite z-score in test [18] was -0.243; in test [19], 1.02; in [20] it was 0.232. Besides, the z-score is 1.72 (inactive) in [8]; 0.264 (inactive) in test [12]; 0.167 (inactive) in test [13]; 1.58 (inactive) in test [14]; -1.82 (inactive) in test [16].

`COC(=O)c1c2oc(c1C(=O)OC)C(=O)N[C@H](Cc1ccccc1)Cn1nncc1C1(CCCCC1)NC(=O)N[C@H](CO)CC2`: the composite z-score is -0.442 in [1]; 0.158 in test [2]; -0.0853 in test [3]; 0.108 in [4]; 0.0153 in test [5]; -0.0781 in test [6]. Moreover, the composite z-score in test [7] was 0.646; in test [9], 0.233; in test [10], -0.212; in test [11] it was 0.702; in test [15], 1.03; in [17], -0.205. Further, the composite z-score in test [18] is 0.311; in test [19] it was 0.17; in test [20] it was -0.115. The z-score in test [8] was -1.33 (inactive); in [12], 0.776 (inactive); in [13] it was 0.414 (inactive); in test [14], -0.178 (inactive); in test [16], 1.17 (inactive).

As to `C/C=C/[C@H](CCn1cc([C@H](O)c2ccccc2)nn1)[Si](C)(C)c1ccc(OC)cc1`, the composite z-score is 1.18 in test [1]; -0.153 in test [2]; -0.234 in test [3]; -0.071 in [4]; -1.51 in test [5]; 0.0287 in test [6]. In addition, the composite z-score is -0.0288 in [7]; -1.04 in [9]; -0.374 in test [10]; -0.144 in test [11]; 0.0061 in [15]; -0.139 in test [17]. Further, the composite z-score in test [18] is -0.953; in test [19] it was -0.999; in test [20] it was -0.375. Also, the z-score was -0.488 (inactive) in test [8]; -0.298 (inactive) in [12]; -1.05 (inactive) in test [13]; -0.229 (inactive) in test [14]; 0.0004 (inactive) in [16].

As to `COCCOC(=O)N1C(=O)[C@@]2(c3ccccc31)[C@H](C(=O)N1CCCCCCC1)[C@H]1C(=O)O[C@H](c3ccccc3)[C@H](c3ccccc3)N1[C@@H]2c1ccccc1OCCO`, the composite z-score stood at 3.82 in [1]; 1.77 in [2]; 0.679 in [3]; 0.684 in [4]; 1.3 in test [5]; 1.84 in test [6]. Also, the composite z-score in test [7] was determined as 1.38; in test [9] it was 3.36; in test [10], 3.52; in test [11], 1.53; in [15], 3.61; in test [17], 1.67. For the same molecule, the composite z-score in [18] was 0.785; in [19], 1.06; in test [20], 1.03. In addition, the z-score is -0.91 (inactive) in test [8]; 0.749 (inactive) in test [12]; 0.238 (inactive) in test [13]; 5.75 (inactive) in test [14]; -0.737 (inactive) in test [16].
